# Screens: PubChem, several laboratories
# EP2 antag – human EP2 receptor antagonists, primary screen, TR-FRET cAMP, C6 glioma cells | Prostaglandin E2 receptor EP2 subtype (Homo sapiens), P43116 | C6 glioma cells expressing human EP2; cells stimulated with saturating PGE2 | inhibition, % at 25 µM | 260,000 tested, 0.52% active;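 active = percent inhibition above 40 after rounding to a whole number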;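 note: rat C6 glioma host cells with rolipram phosphodiesterase inhibitor present; the protocol text gives 20 µM as final concentration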
# Target sequence (P43116 whole entry, looked up): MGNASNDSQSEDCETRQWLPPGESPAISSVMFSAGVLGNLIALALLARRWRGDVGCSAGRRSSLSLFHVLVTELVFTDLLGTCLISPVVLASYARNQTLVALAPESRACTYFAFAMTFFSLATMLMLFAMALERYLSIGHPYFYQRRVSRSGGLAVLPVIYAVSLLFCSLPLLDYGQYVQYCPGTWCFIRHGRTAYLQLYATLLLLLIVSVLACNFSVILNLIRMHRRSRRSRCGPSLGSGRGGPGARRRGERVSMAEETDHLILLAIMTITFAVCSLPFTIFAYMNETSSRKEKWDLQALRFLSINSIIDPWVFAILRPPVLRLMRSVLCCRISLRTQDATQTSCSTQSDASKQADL
# EP2 mod – EP2 receptor modulators, cAMP readout, primary screen, cell-based, HTRF cAMP, PGE2 stimulation | Prostaglandin E2 receptor EP2 subtype (Homo sapiens), P43116 | EP2-expressing cells, cAMP HTRF FRET, PGE2 co-stimulation | induction, % at 25 µM | 260,000 tested, 0.83% active | AID 940, 2007;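 active = compounds whose cAMP rise, as percent of the full-agonist control response, exceeds 60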;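 note: rat C6 glioma line stably carrying human EP2 under a CMV promoter; the protocol text gives 20 µM as final concentration; 100% = response of wells given 1 µM PGE2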
# CHT PAM – CHT positive allosteric modulators, primary screen, cell-based, membrane potential dye, choline EC20; AID 488977, 2010; CHT-expressing cells; hits give high values; LV-AA mutant CHT in HEK293 cells; 310,000 tested, 0.49% active; High affinity choline transporter 1 (Homo sapiens), Q9GZV3; B-score at 10 µM;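 active = initial fluorescence not abnormally high and integrated response B-score, plate-corrected, over 3 SD above library mean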
# CHT block – inhibitors of human choline transporter CHT | AID 488975, 2010 | B-score at 10 µM | 310,000 tested, 0.86% active | High affinity choline transporter 1 (Homo sapiens), Q9GZV3 | CHT-expressing cells, membrane potential dye, choline response; hits give low values;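 active = B-score over 3 SD under the library average, and starting fluorescence ratio not unusually high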;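 note: choline stimulus applied at its EC90 after an EC20 pre-addition; B-score computed on integrated fluorescence ratio after choline addition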
# CHT block conf – CHT inhibitors, confirmation, cell-based, membrane potential dye, duplicate | CHT-expressing cells, choline membrane potential dye; LV-to-AA substituted CHT, HEK293 cells | CHT activity remaining % of control (hits give low values), % at 10 µM | 2,400 tested, 70% active | shares compounds with CHT block | AID 493221, 2011;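 active = choline transporter activity left, mean of duplicates at 10 µM, below buffer-only control mean minus 3 SD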;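 note: depolarization triggered by choline at its EC90 following an EC20 pre-addition; 0% = hemicholinium-3 full block and 100% = buffer-only control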
# HEK293 MPD ctr – membrane potential effects in parental HEK293, counter-screen for CHT inhibitor project, cell-based, membrane potential dye; shares compounds with CHT block; choline response; active = decrease or increase beyond buffer ±3SD; membrane potential ratio readout (active if shifted either direction beyond buffer ±3SD; no single direction) at 10 µM; 2,400 tested, 4% active; AID 493222, 2011;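 note: parental cells lack the transporter so any hit is non-specific; ratio is peak minus trough fluorescence over baseline after EC90 choline challenge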
# * hit, by the source's call; i = inactive; x = no result shown. This is a sample that favours compounds with a hit; in the whole collection about 2.1% have one here.
SMILES,EP2 antag,EP2 mod,CHT PAM,CHT block,CHT block conf,HEK293 MPD ctr
O=C(O)/C(=C\c1ccc(-c2ccccc2[N+](=O)[O-])o1)c1ccccc1,x,x,i,-5.6*,i,i
CCC(C)NC(=O)CSc1nc(-c2ccco2)cc(C(F)(F)F)n1 (stereo unspecified),12.3,-131.7,x,x,x,x
CN(c1ccc(O)cc1)c1nc(-c2cccs2)cs1,6.8,-60.9,i,-5.1*,69.5%*,i
CC[C@H](Cn1nc(-c2cccs2)ccc1=O)NC(=O)Cn1cnc2ccccc21,x,-7.2,x,x,x,x
COc1ccc2nc(SCC(=O)Nc3nnc(C)s3)c(C#N)cc2c1,14.0,-77.4,x,x,x,x
CC1CCCN(C(=S)Nc2ccc(S(=O)(=O)N3CCCCC3)cc2)C1 (stereo unspecified),19.6,-37.0,i,-12.8*,i,i
COc1cc(C(=O)N/N=C/c2ccccn2)cc(OC)c1OC,4.9,-10.3,i,i,x,x
COc1cc(NC(=O)c2csc(-c3ccncc3)n2)cc(C(=O)Nc2cccc(C(F)(F)F)c2)c1,3.4,-3.2,i,-8.59*,25.8%*,i
C#CCOC(=O)Nc1cccn(Cc2c(Cl)cccc2Cl)c1=O,3.9,1.3,i,-5.05*,i,i
Cc1cc(C(=O)N/N=C/c2ccc3c(c2)OCO3)c(C)o1,11.6,-44.3,i,-7.09*,i,i
Cn1c(=O)[nH]c(=O)c2c1nc(N1CCCC1)n2CCCSc1nnnn1-c1ccccc1,8.4,12.9,i,i,x,x
O=C1CC(O)(C(F)(F)F)Oc2c1ccc1ccccc21 (stereo unspecified),23.2,-5.6,i,-8.13*,46.0%*,i
O=C(NCCCn1ccnc1)c1cnn2c1NC(c1ccccc1)CC2C(F)(F)F (stereo unspecified),4.2,20.1,i,-13.6*,9.0%*,i
CCOC(=O)c1c(NC(=O)Cc2cccs2)sc(C(=O)NC2CCCC2)c1C,14.4,4.5,i,i,x,x
N=C1C(c2ccccc2)=C(O)CN1c1cccc(O)c1,2.9,11.9,i,-6.57*,i,i
O=c1c2cc(Br)ccc2nc(-c2ccc([N+](=O)[O-])cc2)n1O,5.9,4.8,i,-6.3*,37.5%*,i
COc1ccc(Cl)cc1/C=C1/C(=O)ON=C1C,x,x,i,i,x,x
COc1cc(NCCCC(C)N)c2ncccc2c1 (stereo unspecified),10.4,3.7,x,x,x,x
CCCCn1nc2cc(C(=O)NC3CCc4ccccc43)ccc2c1OCC (stereo unspecified),6.5,-8.2,i,-5.47*,33.8%*,i
COCCNC(=S)N(CCCN1CCOCC1)Cc1cc2cc(C)c(C)cc2[nH]c1=O,3.5,-10.6,x,x,x,x
N#Cc1cc2ccccc2nc1SCC(=O)N1CCc2ccccc2C1,6.8,32.8,x,x,x,x
CCNC(=S)N(Cc1ccco1)Cc1cc2cc3c(cc2[nH]c1=O)OCO3,4.1,19.6,x,x,x,x
CCC(c1nnnn1C(C)(C)C)N(Cc1ccc(F)cc1)Cc1cc2cc(C)ccc2[nH]c1=O (stereo unspecified),8.3,36.5,x,x,x,x
Cc1n(Cc2ccccc2)c2ccccc2[n+]1Cc1ccccc1,x,x,i,i,x,x
NC(=Nc1ccccc1)NC(=O)c1nc(Cl)c(N)nc1N,16.1,-11.1,i,i,x,x
Cc1ccc(CN(CCCn2ccnc2)Cc2ccc(Cl)c(Cl)c2)o1,6.0,39.0,x,x,x,x
COc1ccc2c(c1)-c1c(ssc1=S)C(C)(C)N2,16.5,27.2,i,-5.15*,56.9%*,i
CCCc1nnc(NC(=O)c2cn(CC)c3cc(N4CCN(C)CC4)c(F)cc3c2=O)s1,9.0,-16.0,i,-5.2*,i,i
